Screening results from PubChem.
This excerpt belongs to a sample that is enriched for hits.
IMPase Li inh: qHTS Assay for Identifying the Cell-Membrane Permeable IMPase Inhibitors: Potentiation with Lithium. CHO-M1 cells, IP1 TR-FRET (IP-One), carbachol + lithium. Potency, µM (top dose mostly 59.4 µM), without a hit: top-dose activity, negative = IMPase inhibition, hits mostly inhibitors. 0.35% of 210,000 active;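 note: IP1 builds up when IMPase is blocked and the TR-FRET signal falls; plate controls were basal vehicle for no effect and high inhibitor control for full effect; nearly all actives have a fitted effect of over 50% in size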
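Lithium-sensitised IP1 accumulation assay; M1-expressing CHO cells treated 30 min at 37C with compound. Competitive antibody detection by time-resolved FRET followed a 10 min room-temperature lysis step.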
NPSR antagonist: qHTS Assay for Antagonists of the Neuropeptide S Receptor: cAMP Signal Transduction | Q6W5P4 | CHO-NPSR cells, cAMP TR-FRET, antagonist mode | Potency, µM (titrated, usually from 38.3 µM), without a hit: at the highest dose activity change, negative = inhibition, actives largely listed as inhibitors | 1% of 220,000 active | AID 1461, 2008; note: nearly all actives have a fitted effect of over 50% in size
Target sequence (Q6W5P4 whole entry, looked up): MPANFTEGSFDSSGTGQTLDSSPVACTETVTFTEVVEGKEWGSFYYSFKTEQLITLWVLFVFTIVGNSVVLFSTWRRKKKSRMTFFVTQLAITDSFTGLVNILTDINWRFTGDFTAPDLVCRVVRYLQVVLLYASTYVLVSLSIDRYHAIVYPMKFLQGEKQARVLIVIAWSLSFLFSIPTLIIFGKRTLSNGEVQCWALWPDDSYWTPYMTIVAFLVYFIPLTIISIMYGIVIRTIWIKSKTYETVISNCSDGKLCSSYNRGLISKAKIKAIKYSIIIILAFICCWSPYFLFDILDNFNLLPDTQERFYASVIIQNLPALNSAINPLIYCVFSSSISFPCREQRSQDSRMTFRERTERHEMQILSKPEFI
ERK EGF inh: qHTS Assay for Inhibitors of the ERK Signaling Pathway using a Homogeneous Screening Assay; Stimulation with EGF. 0.41% of 130,000 active. Potency, µM (titrated, usually from 11.5 µM), for inactives: at the highest dose activity change, negative = inhibition, most hits filed as inhibitors. HEK293-V1b, EGF-stimulated phospho-ERK AlphaScreen;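 note: plate controls were stimulated vehicle wells for no effect and unstimulated vehicle basal for full effect; nearly all actives have a fitted effect of over 55% in size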
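HEK293 cells stably expressing V1b receptor, serum-reduced (1% FBS) overnight, pretreated 30 min with compound, then stimulated 5 min with 25 nM EGF; phospho-ERK detected by AlphaScreen SureFire. AC50 from Hill fits, normalized to DMSO and EGF.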
Numbers without * were called inactive; [ ] = dose if it differs, or a comment. Calls come from the whole dose curve; as a rule, active = well fitted curve in the direction sought with a large enough effect; inconclusive = small, poorly fitted or top-dose-only effect, or another doubt; inactive = no such curve, though single readings can be large; an effect the other way counts as inactive or inconclusive. Unless noted, % is set by controls: 0 for no effect and ±100 for the full control effect; potency is the fitted concentration of half-maximal effect.

CS(=O)(=O)c1ccc(-c2cn3cc(C(=O)O)ccc3n2)cc1 was read as IMPase Li inh -29%, NPSR antagonist 11% and ERK EGF inh 10%.
CC[C@H](C)C(=O)O[C@H]1CCC=C2C=C[C@H](C)[C@H](CC[C@@H]3C[C@H](O)CC(=O)O3)[C@H]21 was read as IMPase Li inh 4% and ERK EGF inh -1%.
For N#Cc1c(-c2ccco2)nc(SCC(=O)Nc2ccc(S(N)(=O)=O)cc2)[nH]c1=O the results were IMPase Li inh -3%[38.3 µM] and NPSR antagonist 3%[46.1 µM].
`CCc1ccc(NC(=O)C2(C)Cc3ccccc3C(=O)O2)cc1` (stereo not drawn) gave IMPase Li inh -2%, NPSR antagonist 16% and ERK EGF inh 22µM*.
Screening COc1ccc(-[n+]2c(C)cc(/C=C3\Sc4ccccc4N3C)cc2C)cc1 returned IMPase Li inh 38%, NPSR antagonist inconclusive and ERK EGF inh -4%.
`COCC(C)n1c(-c2ccc3c(c2)NC(=O)CO3)csc1=Nc1ccc(OC(F)F)cc1` (stereo not drawn) gave IMPase Li inh 64%[38.3 µM] and NPSR antagonist 10µM*.
For C=CC[n+]1ccc(/C=C2\C=Cc3cc(C)ccc3N2CC)c2ccccc21 the results were IMPase Li inh 42%, NPSR antagonist inconclusive and ERK EGF inh 14µM*.
For O=C1COc2ccc(-c3csc(=Nc4ccc(OC(F)F)cc4)n3CC3CCCO3)cc2N1 (stereo not drawn) the results were IMPase Li inh 19%[38.3 µM] and NPSR antagonist inconclusive.
`CCCC1(c2ccccc2)NC(=O)N(CC(=O)Nc2sc(-c3ccccc3)cc2C(=O)OCC)C1=O` (stereo not drawn) gave IMPase Li inh 2.8µM* and NPSR antagonist inconclusive.
`CC(Sc1ccc2ccccc2n1)C(=O)O` (stereo not drawn) gave IMPase Li inh 8.9µM* and NPSR antagonist inconclusive.
For Clc1ccccc1-c1nc(NCc2cccs2)c2ccccc2n1 the results were IMPase Li inh 11%.
`CC(/C=C/c1cccc(Oc2ccc(F)cc2)c1)N(O)C(N)=O` (stereo not drawn) gave IMPase Li inh 7%, NPSR antagonist inconclusive and ERK EGF inh 4%.
For COc1ccc(N2CCC(CNC(=S)Nc3ccc(C)cc3C)C2)cc1 (stereo not drawn) the results were NPSR antagonist -49% and ERK EGF inh 14µM*.
For NNC(=O)c1cc(-c2cccs2)nc2ccccc12 the results were NPSR antagonist -1% and ERK EGF inh 7%[57.5 µM].
Cc1nc(-c2ccc(Br)cc2)ccc1C(=O)O was read as IMPase Li inh 8.9µM*, NPSR antagonist -17% and ERK EGF inh 8%.
For CCOC(=O)C1=C(C)N=c2s/c(=C/c3ccccc3)c(=O)n2C1c1ccc(OC)c(OC)c1 (stereo not drawn) the results were IMPase Li inh 11%[38.3 µM] and NPSR antagonist inconclusive.
`Cc1cccc2sc(NNC(=O)c3cc(-c4cccs4)nc4ccccc34)nc12` gave IMPase Li inh 19%, NPSR antagonist -9% and ERK EGF inh 13µM*.
O=S(=O)(O)C(c1ccccc1)[C@@H](O)c1ccccc1 (stereo partly drawn) was read as IMPase Li inh -4%.
Cc1cc(N2C(=O)C(O)=C(C(=O)c3cccs3)C2c2ccccc2)no1 (stereo not drawn) was read as IMPase Li inh 14µM* and NPSR antagonist inconclusive.
`COC1=C(OC)C(=O)c2ccccc2C1=O` gave IMPase Li inh 12%, NPSR antagonist 10%[46.1 µM] and ERK EGF inh 10%.
For Cc1[nH]nc2oc(=O)c(CCO)c(C)c12 the results were IMPase Li inh 20%[38.3 µM] and NPSR antagonist -9%[46.1 µM].
Screening CC(Sc1cccc2cccc(C(=O)O)c12)C(=O)O (stereo not drawn) returned IMPase Li inh -2%[38.3 µM] and NPSR antagonist -1%[46.1 µM].
CCOC(=O)COc1ccc2ccccc2c1/C=C/[N+](=O)[O-] was read as IMPase Li inh 17%, NPSR antagonist inconclusive and ERK EGF inh inconclusive.
For O=C(Nc1cccc(F)c1)N1CC[C@@]2(CCCNC2)C1 the results were IMPase Li inh 15% and ERK EGF inh 7%.
Screening Cc1noc(C)c1-c1ccc2ncnc(N(C)Cc3ccco3)c2c1 returned IMPase Li inh -8% and ERK EGF inh 26%.
`O=S1(=O)C=C(Sc2nc3ccccc3s2)c2ccccc21` gave IMPase Li inh 50%[38.3 µM] and NPSR antagonist 10µM*.
Screening COc1ccc2nc3cccc(OC)c3nc2c1 returned IMPase Li inh 21%, NPSR antagonist -25% and ERK EGF inh 7%.
